USP8 inh – human USP8 deubiquitinase inhibition | purified USP8, Ub-rhodamine cleavage fluorescence, 30 min | inhibition, % at 20 µM | actives 4.2% (n = 47,000) | AID 1645853
Target sequence (P40818 whole entry, looked up): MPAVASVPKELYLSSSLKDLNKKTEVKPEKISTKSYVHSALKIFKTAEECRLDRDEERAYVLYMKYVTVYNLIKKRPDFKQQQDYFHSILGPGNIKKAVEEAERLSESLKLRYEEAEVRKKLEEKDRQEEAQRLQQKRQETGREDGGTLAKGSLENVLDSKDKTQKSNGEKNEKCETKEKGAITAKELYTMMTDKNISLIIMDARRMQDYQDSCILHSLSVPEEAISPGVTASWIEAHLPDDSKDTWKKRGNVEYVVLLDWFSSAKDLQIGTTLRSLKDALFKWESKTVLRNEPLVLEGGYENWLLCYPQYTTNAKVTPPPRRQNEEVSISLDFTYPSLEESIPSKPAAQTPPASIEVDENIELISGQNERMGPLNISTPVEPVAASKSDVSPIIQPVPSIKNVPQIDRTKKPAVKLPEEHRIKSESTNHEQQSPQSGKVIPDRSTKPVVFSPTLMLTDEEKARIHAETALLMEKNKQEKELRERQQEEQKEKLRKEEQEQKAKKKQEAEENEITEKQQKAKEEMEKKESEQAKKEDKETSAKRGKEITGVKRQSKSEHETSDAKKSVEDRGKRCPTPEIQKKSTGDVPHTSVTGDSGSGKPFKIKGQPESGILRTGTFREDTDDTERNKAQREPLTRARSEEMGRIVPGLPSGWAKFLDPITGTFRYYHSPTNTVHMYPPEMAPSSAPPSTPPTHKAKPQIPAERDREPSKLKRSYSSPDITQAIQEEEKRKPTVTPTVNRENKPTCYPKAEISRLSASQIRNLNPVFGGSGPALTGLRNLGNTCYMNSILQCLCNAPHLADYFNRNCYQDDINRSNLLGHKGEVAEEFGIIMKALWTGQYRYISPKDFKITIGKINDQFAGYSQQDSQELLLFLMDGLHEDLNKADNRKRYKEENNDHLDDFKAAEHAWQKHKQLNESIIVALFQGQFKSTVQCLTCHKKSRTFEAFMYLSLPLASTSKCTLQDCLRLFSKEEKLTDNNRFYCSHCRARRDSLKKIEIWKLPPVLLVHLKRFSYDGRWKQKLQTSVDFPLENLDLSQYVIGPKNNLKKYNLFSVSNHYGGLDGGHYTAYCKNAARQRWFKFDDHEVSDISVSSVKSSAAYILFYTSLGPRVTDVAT
USP30 inh – blocks human USP30 ubiquitin-rhodamine cleavage. Q70CQ3. purified USP30, Ub-rhodamine cleavage fluorescence. inhibition, % at 25 µM. actives 5.3% (n = 47,000)
USP17 inh – blocks human USP17 ubiquitin-rhodamine cleavage; actives 6.5% (n = 47,000); inhibition, % at 50 µM; purified USP17, Ub-rhodamine cleavage fluorescence, 3 h; AID 1645855; A8MUK1
USP7 inh – inhibitors of human USP7 deubiquitinase; actives 0.3% (n = 47,000); inhibition, % at 20 µM; purified USP7, Ub-rhodamine cleavage fluorescence; Q93009
USP10 inh – inhibitors of human USP10 deubiquitinase; Q14694; purified USP10, Ub-rhodamine fluorescence, 60 min; inhibition, % at 20 µM; actives 1.1% (n = 47,000); AID 1645856
USP28 block – human USP28 deubiquitinase inhibition | Q96RU2 | purified USP28, Ub-rhodamine cleavage fluorescence, 30 min | inhibition, % at 25 µM | actives 3% (n = 47,000)
Numbers without * were called inactive. Shown are actives, neighbours in structure and some others; about 13% of the full set was active somewhere. Cut-off read from the data, not from the text of the source: active = inhibition above about 30%; inactive = the rest.

What do the screens show for `COc1ccc(NC(=O)CCc2c(C)c3c(C)nn(-c4ccccc4)c3n(C)c2=O)c(OC)c1`?
USP8 inh: -2.7; USP30 inh: 30.2*; USP17 inh: -2.9; USP7 inh: -2.3; USP10 inh: -0.1; USP28 block: -1.5

What do the screens show for `Cc1ccc(-c2nnc(SCc3noc(CCC(=O)Nc4ccccc4)n3)o2)cc1`?
USP8 inh: -23.4; USP30 inh: 40.0*; USP17 inh: 21.2; USP7 inh: 3.8; USP10 inh: 2.8; USP28 block: 16.3

How did O=C(Nc1cccc(F)c1)c1cccc2c1C(=O)N(CC1CCCO1)C2 (centres undefined) do in these assays?
USP8 inh: -2.2; USP30 inh: -28.8; USP17 inh: -25.7; USP7 inh: -5.3; USP10 inh: -1.5; USP28 block: -7.6

What do the screens show for `COc1ccc(C(=O)c2c[nH]c3ccccc3c2=O)cc1`?
USP8 inh: 4.1; USP17 inh: 32.4*; USP7 inh: 4.6; USP10 inh: 1.7

Results for CC1CCN(c2nc(F)c3c(c2F)S(=O)(=O)CCN3Cc2ccccc2)CC1 ?
USP8 inh: 92.0*; USP30 inh: -9.9; USP17 inh: 47.6*; USP7 inh: 1.1; USP10 inh: -1.2; USP28 block: 6.2

Results for C[C@@H](c1ccccc1)N1C(=O)N[C@@H](CCC(=O)Nc2ccc3c(c2)OCO3)C1=O ?
USP8 inh: 52.2*; USP30 inh: -6.5; USP17 inh: 21.9; USP7 inh: 0.2; USP10 inh: 1.5; USP28 block: 0.4

Results for COc1cccc2[nH]c(C(=O)Nc3ccc4c(c3)OCCO4)cc12 ?
USP8 inh: -7.8; USP30 inh: -94.4; USP17 inh: -16.8; USP7 inh: 1.0; USP10 inh: -5.2; USP28 block: -13.0

How did Cc1nn(C)c(C)c1CCN(C)S(=O)(=O)c1ccccc1 do in these assays?
USP8 inh: -2.3; USP30 inh: -0.1; USP17 inh: -2.1; USP7 inh: 0.8; USP10 inh: -0.9; USP28 block: -5.2

Results for O=C(Nc1ccc2c(c1)OCCO2)C1CCC(Cn2cnc3ccccc3c2=O)CC1 (centres undefined) ?
USP8 inh: 3.1; USP30 inh: 16.3; USP17 inh: -4.4; USP7 inh: 1.7; USP10 inh: 50.9*; USP28 block: 92.5*

How did Cc1cccc2sc(NC(=O)Cc3c[nH]c4ccccc34)nc12 do in these assays?
USP8 inh: -3.5; USP30 inh: -21.7; USP17 inh: -6.1; USP7 inh: -85.9; USP10 inh: -5.4; USP28 block: 18.6

Results for COc1cccc(-c2nnc(NC(=O)CSc3ccc(F)cc3)o2)c1 ?
USP8 inh: -265.5; USP30 inh: -42.2; USP17 inh: -3.3; USP7 inh: 5.1; USP10 inh: -1.4; USP28 block: -0.3

How did O=C(Cn1cc(S(=O)(=O)Cc2c(F)cccc2Cl)c2ccccc21)N1CCCCCC1 do in these assays?
USP8 inh: -6.8; USP30 inh: -0.5; USP17 inh: 1.1; USP7 inh: 3.6; USP10 inh: 12.0; USP28 block: -7.0

How did CSc1nc2ncc3c(=O)n(Cc4ccccn4)ccc3n2n1 do in these assays?
USP8 inh: -37.2; USP30 inh: -7.0; USP17 inh: 0.2; USP7 inh: -0.5; USP10 inh: -1.5; USP28 block: -0.8

What do the screens show for `COc1cccc(NC(=O)c2ccc(F)cc2Cl)c1`?
USP8 inh: 0.5; USP30 inh: 3.2; USP17 inh: -0.2; USP7 inh: 1.7; USP10 inh: -1.7; USP28 block: 54.3*

How did CCOc1ccc(C(CC(=O)Nc2cc(C)ccn2)N2Cc3ccccc3C2=O)cc1OC (centres undefined) do in these assays?
USP8 inh: 13.2; USP30 inh: 34.0*; USP17 inh: 44.1*; USP7 inh: 2.9; USP10 inh: -2.8; USP28 block: 4.8

What do the screens show for `CCc1nnc2ccc(C(=O)NCCCN3CCOCC3)cn12`?
USP8 inh: -33.4; USP30 inh: -240.1; USP17 inh: -73.3; USP7 inh: -17.9; USP10 inh: -7.9; USP28 block: -76.1

How did Cc1ccc(CN2CCc3c(C(=O)N4CCCC4)n[nH]c3C2)s1 do in these assays?
USP8 inh: -0.3; USP30 inh: 10.6; USP17 inh: -5.6; USP10 inh: 1.8; USP28 block: 1.6

What do the screens show for `Cc1ccc(S(=O)(=O)NCCn2c(N)c(C#N)c3nc4ccccc4nc32)cc1`?
USP8 inh: 64.9*; USP30 inh: -153.5; USP17 inh: 39.7*; USP7 inh: -59.9; USP10 inh: -10.0; USP28 block: -45.8

What do the screens show for `COc1ccc(S(=O)(=O)NCc2cccc(-c3nn(C)cc3-c3ccncc3C)c2)cc1`?
USP8 inh: 0.0; USP30 inh: -6.3; USP17 inh: -2.8; USP7 inh: 2.0; USP10 inh: 5.0; USP28 block: -0.3

Results for CC(C(=O)Nc1ccc(F)cc1)n1cnc2nc(N3CCCCC3)ncc2c1=O (centres undefined) ?
USP8 inh: 32.3*; USP30 inh: -111.7; USP17 inh: -23.2; USP7 inh: -6.8; USP10 inh: -4.3; USP28 block: -94.9

What do the screens show for `CN(C(=O)Cn1c(=O)n(CCC(=O)NCc2ccc3c(c2)OCO3)c(=O)c2ccccc21)C1CCCCC1`?
USP8 inh: 15.7; USP30 inh: 30.3*; USP17 inh: 0.0; USP7 inh: -13.5; USP10 inh: -0.6; USP28 block: 11.6

Results for O=S(=O)(c1c[nH]c(-c2nnc(-c3ccccc3)o2)c1)N1CCOCC1 ?
USP8 inh: 10.3; USP30 inh: 20.5; USP17 inh: 16.7; USP7 inh: -1.8; USP10 inh: -9.4; USP28 block: 6.0

Results for COc1ccc2[nH]c3c(=O)n(Cc4ccc(C#N)cc4)cnc3c2c1 ?
USP8 inh: 22.0; USP30 inh: 12.4; USP17 inh: 10.6; USP7 inh: 11.2; USP10 inh: 17.3; USP28 block: 2.8

Results for COc1ccc(NC(=O)Cc2nnc(SCC(=O)c3ccccc3)n2C)cc1 ?
USP8 inh: -11.3; USP30 inh: 20.1; USP17 inh: 24.9; USP7 inh: -3.1; USP10 inh: 0.6; USP28 block: -0.5

What do the screens show for `Cn1c(CCN2CCCCC2)nc2cc(NC(=O)COc3ccc(Cl)cc3)ccc21`?
USP8 inh: -0.6; USP30 inh: 0.3; USP17 inh: -4.6; USP7 inh: -8.8; USP10 inh: -5.5; USP28 block: -0.1

How did COc1ccc(Cl)cc1NC(=O)c1cc(-c2ccccn2)n[nH]1 do in these assays?
USP8 inh: 83.6*; USP30 inh: -34.1; USP17 inh: 61.3*; USP7 inh: 57.5*; USP10 inh: 47.0*; USP28 block: -10.6

How did O=C(C1CCCCC1)N1CCCC(c2nn(CCOc3ccccc3)c3nccnc23)C1 (centres undefined) do in these assays?
USP8 inh: 23.3; USP30 inh: 33.4*; USP17 inh: 30.6*; USP7 inh: -31.7; USP10 inh: 0.8; USP28 block: 20.2
